From PubChem BioAssay
Mtb BioA inh – inhibitors of Mycobacterium tuberculosis BioA enzyme | purified M. tuberculosis BioA enzyme, plate reader | actives 0.096% (n = 360,000) | inhibition, % at 9.99 µM; in the data active = inhibition above about 40%; inconclusive = no clear call, values can overlap the other calls
PrP 5UTR inh – suppresses PrP 5' UTR mRNA reporter expression; cell-based PrP 5' UTR mRNA reporter, plate reader; inhibition, % (test concentration not listed); actives 0.35% (n = 340,000); in the data active = inhibition above about 52%; note: 0 = median of the neutral control wells
TcdB inh – inhibitors of Clostridioides difficile toxin B glycohydrolase; AID 652162; P18177; inhibition, % at 9.99 µM; TcdB glycohydrolase enzymatic assay, plate reader; actives 0.24% (n = 350,000); in the data active = inhibition above about 10%
Target sequence (P18177 whole entry, looked up): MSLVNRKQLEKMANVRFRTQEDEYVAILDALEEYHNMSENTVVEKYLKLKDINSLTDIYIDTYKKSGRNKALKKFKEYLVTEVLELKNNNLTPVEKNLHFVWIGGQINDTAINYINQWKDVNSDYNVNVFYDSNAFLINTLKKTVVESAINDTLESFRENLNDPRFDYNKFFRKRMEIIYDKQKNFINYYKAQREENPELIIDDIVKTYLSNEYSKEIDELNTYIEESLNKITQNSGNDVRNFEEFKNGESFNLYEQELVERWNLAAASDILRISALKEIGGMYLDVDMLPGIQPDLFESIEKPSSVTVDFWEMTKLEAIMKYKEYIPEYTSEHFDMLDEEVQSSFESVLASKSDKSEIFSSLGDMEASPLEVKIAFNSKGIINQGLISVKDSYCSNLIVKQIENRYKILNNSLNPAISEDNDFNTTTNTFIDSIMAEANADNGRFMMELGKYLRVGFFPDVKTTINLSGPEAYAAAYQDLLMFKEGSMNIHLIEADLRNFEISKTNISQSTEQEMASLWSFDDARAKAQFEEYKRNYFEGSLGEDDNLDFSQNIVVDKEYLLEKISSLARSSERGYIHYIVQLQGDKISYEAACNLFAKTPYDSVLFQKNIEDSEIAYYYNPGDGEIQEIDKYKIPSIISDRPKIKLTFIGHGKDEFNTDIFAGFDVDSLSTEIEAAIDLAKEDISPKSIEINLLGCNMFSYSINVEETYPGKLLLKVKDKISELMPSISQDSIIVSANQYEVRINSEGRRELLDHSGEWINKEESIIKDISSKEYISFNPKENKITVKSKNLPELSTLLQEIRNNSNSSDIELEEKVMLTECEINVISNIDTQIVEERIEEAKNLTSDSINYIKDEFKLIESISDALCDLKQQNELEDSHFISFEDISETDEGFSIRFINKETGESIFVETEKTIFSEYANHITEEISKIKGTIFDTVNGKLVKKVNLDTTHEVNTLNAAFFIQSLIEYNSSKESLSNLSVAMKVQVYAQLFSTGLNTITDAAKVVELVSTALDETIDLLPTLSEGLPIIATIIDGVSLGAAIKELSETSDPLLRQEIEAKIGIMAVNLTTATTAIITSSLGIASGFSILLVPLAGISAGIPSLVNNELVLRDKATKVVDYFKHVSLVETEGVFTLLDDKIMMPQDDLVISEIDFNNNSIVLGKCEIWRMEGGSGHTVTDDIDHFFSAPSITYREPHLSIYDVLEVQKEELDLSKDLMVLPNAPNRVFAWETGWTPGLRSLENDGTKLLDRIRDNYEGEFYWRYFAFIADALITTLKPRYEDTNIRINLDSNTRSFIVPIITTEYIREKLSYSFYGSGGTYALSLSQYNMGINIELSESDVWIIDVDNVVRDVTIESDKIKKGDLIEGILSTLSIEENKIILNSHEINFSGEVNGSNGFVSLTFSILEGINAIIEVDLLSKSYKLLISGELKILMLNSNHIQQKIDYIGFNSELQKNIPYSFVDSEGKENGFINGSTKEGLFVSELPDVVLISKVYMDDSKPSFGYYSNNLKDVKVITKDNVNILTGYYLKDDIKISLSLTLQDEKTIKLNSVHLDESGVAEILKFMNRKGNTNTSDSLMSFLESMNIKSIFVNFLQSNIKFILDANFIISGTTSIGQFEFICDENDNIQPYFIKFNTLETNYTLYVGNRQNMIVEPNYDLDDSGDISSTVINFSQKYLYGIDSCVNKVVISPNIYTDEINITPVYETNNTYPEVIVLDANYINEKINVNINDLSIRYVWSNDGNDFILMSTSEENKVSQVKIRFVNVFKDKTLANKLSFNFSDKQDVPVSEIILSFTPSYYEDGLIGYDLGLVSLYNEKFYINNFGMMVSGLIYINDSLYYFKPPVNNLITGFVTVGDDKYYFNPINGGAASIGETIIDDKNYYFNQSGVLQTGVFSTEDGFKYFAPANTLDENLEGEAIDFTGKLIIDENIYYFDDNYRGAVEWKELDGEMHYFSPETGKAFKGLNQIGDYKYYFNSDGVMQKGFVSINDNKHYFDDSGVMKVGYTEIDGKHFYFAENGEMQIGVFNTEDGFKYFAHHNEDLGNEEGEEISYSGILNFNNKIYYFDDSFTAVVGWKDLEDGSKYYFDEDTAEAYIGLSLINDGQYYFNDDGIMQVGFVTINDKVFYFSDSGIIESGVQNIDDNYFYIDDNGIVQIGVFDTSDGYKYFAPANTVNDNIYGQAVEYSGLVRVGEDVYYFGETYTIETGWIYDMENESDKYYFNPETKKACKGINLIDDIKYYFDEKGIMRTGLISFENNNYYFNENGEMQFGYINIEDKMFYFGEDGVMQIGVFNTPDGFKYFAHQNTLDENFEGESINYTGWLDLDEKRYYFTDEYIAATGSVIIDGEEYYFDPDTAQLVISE
FadD28 binding – inhibitors of Mycobacterium tuberculosis FadD28 bisubstrate binding; FadD28 bisubstrate probe binding, fluorescence polarization; inhibition, % at 12.5 µM; actives 0.22% (n = 360,000); AID 588549; in the data active = inhibition above about 8.5%, passing the limit was not always enough; inconclusive = no clear call, values can overlap the other calls
PfHsp40 rescue – rescue of PfHsp40-mediated yeast toxicity; growth rescue, % at 12.5 µM; AID 504582; actives 0.68% (n = 340,000); S. cerevisiae expressing PfHsp40, growth rescue, ATP luminescence; in the data active = growth rescue above about 28%, passing the limit was not always enough; inconclusive = no clear call, values can overlap the other calls;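 note: yeast W303a lacking pdr1 and pdr3 grown in galactose medium; growth measured after three days at 30 °C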
* = called active by the depositor; ? = inconclusive; . = no result given. In the library only some 1.1% were active in any assay of this set; here they are far more common.

SMILES	Mtb BioA inh	PrP 5UTR inh	TcdB inh	FadD28 binding	PfHsp40 rescue
CCCCNc1c(-c2cccc(-c3ccc(OC)cc3)c2)nc2ccc(C)cn12	0	-23	0	-3	232*
CCCCCNC(=O)c1ccc2c(=O)[nH]c3c(C(=O)NCC4CCCO4)sc(=S)n3c2c1 (centres undefined)	1	-12	.	17*	1
CC(=O)N1[C@@H](CO)[C@@H](c2ccccc2)C12CN(C(=O)Nc1ccccc1F)C2	.	.	0	.	.
Cc1cc(=O)oc2cc(OC(C)C(=O)NCCCn3ccnc3)ccc12 (centres undefined)	0	-1	1	1	95*
C/C=C/c1ccc2c(c1)O[C@@H](CN(C)C(=O)C1CC1)[C@H](C)CN([C@@H](C)CO)S2(=O)=O	0	.	.	.	.
CCCC(=O)Nc1sc2c(c1C(=O)Nc1ccccn1)CCCC2	-1	-13	12*	-2	1
O=C(Cc1ccc(Br)cc1)N1CCOCC1	-1	-27	0	-2	36*
CC(C)(O)/C=C/C(=O)[C@](C)(O)C1[C@H](O)C[C@@]2(C)C3CC=C4C(C=C(O[C@@H]5O[C@H](CO)[C@@H](O)[C@H](O)[C@H]5O)C(=O)C4(C)C)[C@]3(C)C(=O)C[C@]12C (some centres undefined)	-1	-11	-7	1	-1
S=c1[nH]ncn1/N=C/c1cccc(Oc2ccccc2)c1	0	-2	.	-2	106*
CC(=O)N1C[C@H]2[C@@H](c3ccccc31)[C@H](CO)N2C(=O)c1ccc(F)cc1	-2	.	0	.	.
CC(c1ccc2c(c1)OCO2)n1c(=S)[nH]c2ccccc2c1=O (centres undefined)	10	-19	2	-28	75*
CCCCCCCCO	0	-11	0	0	-1
CN(C(=O)CSc1nc(-c2ccc(F)cc2)cs1)C1CCS(=O)(=O)C1 (centres undefined)	0	-8	.	-2	-2
Cc1ccc(C(=O)CN2/C(=C(\O)c3ccccc3)C(=O)c3ccccc3S2(=O)=O)c(C)c1	.	-21	.	-1	35*
CCCNS(=O)(=O)c1cc2c(cc1Br)CCN2C(=O)CC	0	-57	2	1	1
COc1ccc(Nc2nc(N)c(C(=O)c3ccc(OC)cc3)s2)cc1	1	-7	1	-2	9
O=c1[nH]c(/C=C\c2ccc(O)cc2)nc(O)c1[N+](=O)[O-]	-1	-13	16*	0	0
CCOC(=O)CN1C(=O)N[C@@H](c2cccc(F)c2)C(C(=O)OC)=C1C	-1	-20	1	-4	40*
COC(=O)c1ccc2nc(NC(=O)C(C)(C)C)sc2c1	.	35	1	-10	-2
Cc1ccc(-c2cc(C(=O)N3CCN(c4ccccc4O)CC3)c3ccccc3n2)o1	3	-54	2	-4	137*
CC(=O)Oc1c(Sc2ccccc2[N+](=O)[O-])c(C)nn1C(C)(C)C	.	-3	2	-1	42*
CCCCOC(=O)NC1CCc2cc(OC)c(OC)c(OC)c2-c2ccc(SC)c(=O)cc21 (centres undefined)	.	38	1	-3	0
Cc1[nH]c2ccccc2c1N=Nc1ccccc1F	.	-25	2	-6	170*
COCC#Cc1cnc2c(c1)C(=O)N([C@H](C)CO)C[C@H](C)[C@@H](CN(C)C(=O)CN1CCOCC1)O2	-1	.	0	.	.
CC(=O)Nc1ccc(NC(=O)c2ccc(S(=O)(=O)N(C)c3ccccc3)cc2)cc1	2	-11	1	-1	?
SMILES	Mtb BioA inh	PrP 5UTR inh	TcdB inh	FadD28 binding	PfHsp40 rescue
COc1ccccc1NC(=O)CCCCCN1C(=O)c2cccc([N+](=O)[O-])c2C1=O	6	-19	-1	1	0
Fc1ccc(COc2ccccc2CNCc2ccncc2)cc1	.	-24	1	0	-1
COc1ccc(S(=O)(=O)Nc2ccc3c(c2)C(=O)N([C@@H](C)CO)C[C@@H](C)[C@H](CN(C)S(=O)(=O)c2ccc(F)cc2)OCCCC[C@@H](C)O3)cc1	-1	.	-1	.	.
Cc1csc(N=Nc2ccc(N(C)C)cc2)[n+]1[O-]	.	.	13*	-2	.
O=C(NN1C(=O)/C(=C\c2ccc(O)c([N+](=O)[O-])c2)SC1=S)c1ccccc1Cl	5	-16	1	15*	-1
COc1ccccc1CNC(=O)CN(c1ccc(C)cc1)S(=O)(=O)c1c(C)n[nH]c1C	3	-9	31*	-2	-1
O=[N+]([O-])c1ccc2c(c1Nc1ccccc1Cl)=NC1(CCCCC1)N=2	-4	.	1	0	.
CN=c1scc(-c2ccco2)n1/N=C/c1ccc(O)c(O)c1	.	-41	0	11*	0
O=C(NCc1ccccn1)C(=O)NCC1OCCCN1S(=O)(=O)c1ccc(F)cc1 (centres undefined)	0	-7	1	0	-1
Cc1noc(C)c1NC(=O)N(C)C[C@H]1Oc2ccc(NC(=O)Cc3cn(C)c4ccccc34)cc2CC(=O)N([C@@H](C)CO)C[C@H]1C	24	.	-1	.	.
COc1cccc(Oc2cn[nH]c2-c2ccc(O)cc2O)c1	0	-25	.	-3	0
COc1cc(C(c2c(C(=O)O)[nH]c3ccccc23)c2c(C(=O)O)[nH]c3ccccc23)ccc1OCc1ccccc1	6	-19	0	32*	3
C[C@H]1CN([C@@H](C)CO)C(=O)c2cc(C#CC3CCCCC3)cnc2O[C@@H]1CN(C)Cc1cccnc1	0	.	-1	.	.
Oc1ccc(/C=N/N2CCN(c3ccccn3)CC2)cc1	-2	-15	13*	0	0
Cn1cnc(S(=O)(=O)N2C[C@@H](O)COC[C@H]3O[C@@H](CC(=O)NC4Cc5ccccc5C4)CC[C@@H]32)c1	1	.	0	.	.
Cc1noc(C)c1NC(=O)N(C)C[C@H]1Oc2c(NC(=O)c3cnccn3)cccc2C(=O)N([C@H](C)CO)C[C@H]1C	-1	.	0	.	.
C(=N/N1CCN(c2ccccc2)CC1)/c1ccncc1	.	-14	0	-2	164*
O=C(COc1c(F)c(F)c(C(F)(F)F)c(F)c1F)Nc1ccc(N2CCOCC2)c(Cl)c1	-1	-3	.	-2	30*
Cc1ccccc1-c1cnc2c(c1)C(=O)N([C@H](C)CO)C[C@@H](C)[C@@H](CN(C)Cc1cncnc1)O2	2	.	1	.	.
C/C(=N\NC(=O)c1c(Cl)c(C)nn1C)c1ccc(NC(=O)C2CCC2)cc1	1	23	2	-2	-1
Cn1c(N)c(C(=O)CSc2nnc(N)s2)c(=O)n(C)c1=O	-1	-4	0	-1	-1
O=C(NCc1cccnc1)c1c(O)c2cccc3c2n(c1=O)CCC3	.	1	2	-3	60*
N#C/C(=C/c1ccc(O)c(O)c1)c1nc2ccccc2[nH]1	-3	-31	-1	12*	0
CC1=Nc2cc(C(=O)NCC3CCCO3)ccc2Sc2ccc(C)cc21 (centres undefined)	-3	-35	0	-1	1
Oc1c(CN2CCOCC2)cc(COCc2ccccc2)c2cccnc12	0	10	.	-1	65*
CC(C(=O)O)N1C(=O)/C(=C/C=C/c2ccco2)SC1=S (centres undefined)	-2	-3	.	36*	9
COc1ccc2c3c(n(C)c2c1)[C@@H](CO)N(C(=O)c1cnccn1)CC31CN(C(C)=O)C1	.	.	-2	.	.
